Data taken from PubChem BioAssay (NCI).
Compounds without any hit were thinned out: in the full panel of roughly 83,000, 20% have a hit.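 For each line, cells grew in 96-well plates with the test compound present at a single concentration for 48 hours.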 Values without a mark were called inactive. Activity calls are given as the source filed them. The calls were made as follows: active = growth percent below 10; inactive = the rest.

How the values were obtained:
Assay in all cases: NCI-60 one-dose screen, 48 h (100 = growth as untreated, 0 = no growth, -100 = all killed)
Conditions in all cases: 10 µM unless noted
[1] = test system: DU-145 prostate
[2] = test system: K-562 leukemia
[3] = test system: MALME-3M melanoma
[4] = test system: MDA-MB-231 breast
[5] = test system: RXF 393 renal
[6] = test system: SF-268 CNS
[7] = test system: SF-295 CNS
[8] = test system: SF-539 CNS
[9] = test system: UACC-257 melanoma
[10] = test system: M14 melanoma
[11] = test system: HCT-15 colon
[12] = test system: HT29 colon
[13] = test system: SNB-75 CNS
[14] = test system: SNB-19 CNS
[15] = test system: U251 CNS
[16] = test system: PC-3 prostate
[17] = test system: SK-MEL-5 melanoma
[18] = test system: UACC-62 melanoma
[19] = test system: LOX IMVI melanoma
[20] = test system: SK-MEL-28 melanoma

SMILES | growth [1] | growth [2] | growth [3] | growth [4] | growth [5] | growth [6] | growth [7] | growth [8] | growth [9] | growth [10] | growth [11] | growth [12] | growth [13] | growth [14] | growth [15] | growth [16] | growth [17] | growth [18] | growth [19] | growth [20]
N#Cc1c(N)nn(C(=O)c2ccc(NC(=O)c3ccccn3)cc2)c1-c1ccc(Cl)cc1 | 3.96% (active) | 34.2% | -17.5% (active) | 61.1% | 54% | -8.49% (active) | 54.9% | -27.8% (active) | 48% | 17.1% | 32.9% | 18.1% | 27.3% | 23.4% | -39.2% (active) | 15.5% | 25% | 43.1% | 30.5% | 70.4%
CC/C=C\CCC/C=C1/C(=O)C=C[C@@H]1C/C=C\CCCC(=O)O | 83.9% | 7.87% (active) | 92% | 44.1% | 108% | 89% | 82.9% | 103% | 72.3% | 54.6% | 53.7% | 31.9% | 86.5% | 69.2% | 39.8% | 57.6% | 16.9% | 15.6% | 0.644% (active) | 87.1%
Fc1ccc(CNc2c3ccccc3nc3ccccc23)cc1F | 39.5% | 12.3% | 50.7% | 34.8% | 7.37% (active) | 57.2% | 29.8% | 22.1% | 65.1% | 43.1% | 18% | 13.4% | 66.2% | 32.9% | 30.3% | 35.7% | 66.2% | 60% | 12.5% | 82.4%
O=c1ccn2nc3ccccc3c2[nH]1 | 128% | 98.5% | 86.7% | 91.3% | 123% | 110% | 118% | 95.9% | 130% | 98.6% | 91.7% | 96.1% | 85.2% | 95.5% | 96.4% | 88% | 96% | 92.5% | 96.3% | 182%
O=c1cc(C2NNC(=S)N2)c2ccc3ccccc3c2o1 (stereo not given) | 109% | 90.5% | 104% | 96.3% | 87.4% | 102% | 100% | 94.1% | 116% | 102% | 98.1% | 100% | 105% | 93.2% | 96.8% | 85.2% | 96.8% | 86.3% | 87.5% | 114%
N#Cc1nc(C#N)c(Sc2ccccc2)c(Sc2ccccc2)c1Sc1ccccc1 | -47.8% (active) | -41.2% (active) | -20.6% (active) | -32.7% (active) | -38.7% (active) | -67.6% (active) | 1.87% (active) | -86.6% (active) | -59.2% (active) | -28.9% (active) | -53.7% (active) | -67.2% (active) | -61.2% (active) | -45.7% (active) | -81.9% (active) | 21.5% | -93.2% (active) | -57.2% (active) | -79.2% (active) | -84.3% (active)
CCN(CC)CCCCCCNc1cc(OC)c(Cl)c2cccnc12 | 95.4% | 59.6% | 88.4% | 66.8% | 84.6% | 85.3% | 82.3% | 81.9% | -1.76% (active) | 27.2% | 78.4% | 16.2% | 63.5% | 96.4% | 74.4% | 64.9% | 68.7% | -30.6% (active) | 55.7% | 64.6%
CC(CN1CCCCC1)C(=O)c1ccccc1 (stereo not given) | 104% | 101% | 107% | 99.7% | 112% | 99.9% | 101% | 92.1% | 103% | 98.3% | 107% | 101% | 101% | 101% | 101% | 95.4% | 102% | 104% | 98.3% | 106%
c1ccc(-c2nc([P+](c3ccccc3)(c3ccccc3)c3ccccc3)c(N3CCOCC3)o2)cc1 | 18.6% | 10.4% | 4.6% (active) | -14.8% (active) | -4.62% (active) | 18.3% | 0.0601% (active) | 6.52% (active) | -9.47% (active) | 4.76% (active) | 79.3% | 0.225% (active) | 1.4% (active) | 8.73% (active) | 10.1% | 6.1% (active) | -93.1% (active) | -37.1% (active) | 4.66% (active) | 21.9%
O=C(Nc1ccc(-n2cc(-c3ccncc3)c(-c3ccc(Cl)c(O)c3)n2)cc1)N1CCOCC1 | 109% | 89.9% | 92.1% | 105% | 135% | 99.9% | 96.4% | 92.7% | 109% | 97% | 102% | 98.1% | 93.3% | 103% | 96.9% | 87.4% | 99.1% | 101% | 98% | 100%
CCCCCCCCn1ccc2cc(NC(=O)Cn3cc(CN4CCCC4)nn3)ccc21 | 66.9% | 2.29% (active) | -63.3% (active) | 11.6% | 44.6% | 46.2% | -68.3% (active) | 78.9% | 51.6% | -66.5% (active) | -45.6% (active) | -57.8% (active) | 96.6% | 0.775% (active) | -35.5% (active) | 64.9% | 30.7% | -82.1% (active) | -85.1% (active) | -70.9% (active)
CN(C)CC1=NC2SC=C(c3ccccc3)C2C(=O)N1CC#N (stereo not given) | 111% | 60% | 83.1% | 92% | 81.3% | 109% | 99.2% | 101% | 108% | 105% | 105% | 101% | 87.6% | 108% | 104% | 71.4% | 107% | 87.3% | 99.7% | 119%
NNC(=O)c1nc(N)n(-c2ccc(S(N)(=O)=O)cc2)n1 | 92.8% | 96.5% | 97.8% | 88.6% | 110% | 93.3% | 109% | 89.2% | 97.2% | 94.4% | 107% | 99.9% | 92.5% | 96.4% | 88.8% | 89.7% | 96.9% | 99.2% | 93.3% | 108%
CNC(=O)c1cc(Oc2ccc3nc(Nc4ccc(Cl)c(C(F)(F)F)c4)ccc3c2)ccn1 | 75.7% | 40.4% | 82.9% | 77.8% | 74.6% | 66.5% | 66% | 84.8% | 46.8% | 48.2% | 41.2% | 39.6% | 82.7% | 77% | 56.8% | 21.7% | 60.5% | 47.3% | 60.8% | 68.6%
O=C(/C=C/c1ccco1)c1ccc(Nc2nc(Nc3ccc(F)cc3)nc(Nc3ccc(Cl)cc3)n2)cc1 | 77% | 67.4% | 75.1% | 55.1% | 35.6% | 80.2% | 65.4% | 102% | 101% | 84.5% | 78.5% | 61.8% | 62.5% | 107% | 73.2% | 72.7% | 73.8% | 81.7% | 74.7% | 60.3%
